Experimental findings from PubChem BioAssay (NCI) are described below.

The panel holds about 79,000 compounds, 15% with a hit somewhere; the sample as a whole holds those more often. Values without a mark were called inactive. Activity calls are given as the source filed them. Rule as the data show it: active = growth inhibition above about 70%; inactive = the rest.

Assay [1] is described as follows: NCI Yeast Anticancer Drug Screen. Data for the rad50 strain (AID 155).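 Also: 0% = growth of vehicle-only cultures of the same strain.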 The note with it: S. cerevisiae rad50 strain growth inhibition; at 50.0 µM; hits give high values. The essentials:
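A DNA repair-deficient yeast mutant serves as the test organism; compound-induced growth inhibition is calculated against vehicle-treated cells.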

Assay [2] in a line: NCI Yeast Anticancer Drug Screen. Data for the mec2-1 strain (AID 157). The conditions noted are these: S. cerevisiae mec2-1 strain, at 50.0 µM, hits give high values. The essentials: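 Mutant yeast (mec2-1) grown with compound; growth inhibition relative to vehicle control reported.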
A short description of assay [3]: NCI Yeast Anticancer Drug Screen. Data for the sgs1 mgt1 strain (AID 161).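 Also: 0% = growth of cultures given vehicle only.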 The note with it: S. cerevisiae sgs1 mgt1 strain, at 50.0 µM, hits give high values. The essentials: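 Percent growth inhibition was derived by comparing compound-exposed mutant yeast with vehicle-exposed cultures. The strain carries alterations in DNA damage repair.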
The nature of assay [4]: NCI Yeast Anticancer Drug Screen. Data for the cln2 rad14 strain (AID 165).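 Also: 0% = growth equal to vehicle treated cultures.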 The conditions noted are these: S. cerevisiae cln2 rad14 strain, at 50.0 µM, hits give high values. The gist of the method: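 Readout is yeast growth inhibition versus vehicle-treated controls, using a strain with cln2 and rad14 alterations exposed to compound.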
Assay [5] can be described thus: NCI Yeast Anticancer Drug Screen. Data for the bub3 strain (AID 167). The note with it: S. cerevisiae bub3 mutant strain, at 50.0 µM, hits give high values. The gist of the method:
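Inhibition values come from growth of compound-treated mutant yeast normalised to vehicle-treated controls.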

The nature of assay [6]: NCI Yeast Anticancer Drug Screen. Data for the mlh1 rad18 strain (AID 175). The conditions noted are these: S. cerevisiae mlh1 rad18 strain growth inhibition; at 50.0 µM; hits give high values. The gist of the method:
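Genetically defined yeast (DNA repair-deficient) exposed to compounds; growth inhibition determined relative to vehicle.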

Regarding `COc1ccc2c(c1)CC(CN1CCC3(CC1)C(=O)N(C)CN3c1ccccc1)O2` (centres undefined), the growth inhibition was -24.6% in assay [1]; 0.95% in assay [2]; -19.7% in assay [3]; -27.4% in assay [4]; 0.45% in assay [5]; -9.8% in assay [6].
Turning to `Cc1ccnc(NN=O)c1`, the growth inhibition was -2.35% in assay [1]; -18.8% in assay [2]; -6.75% in assay [3]; -1.05% in assay [4]; -17.1% in assay [5]; 2.25% in assay [6].
For `C/C=C1/C[C@@H](C)[C@@](C)(O)C(=O)OCC2=CC[N+]3([O-])CC[C@@H](OC1=O)[C@@H]23` (some centres undefined), the growth inhibition in assay [1] was -0.9%; in assay [2] it was -17.4%; in assay [3] it was -3.4%; in assay [4] it was 10.7%; in assay [5], -15.9%; in assay [6] it was -53.6%.
For `CC(C)OP(=S)(Oc1ccc(Cl)cc1Cl)OC(C)C`, the growth inhibition was 20.9% in assay [1]; -11.7% in assay [2]; 31.9% in assay [3]; 8.8% in assay [4]; 21.2% in assay [5]; 8% in assay [6].
In the case of `CN(C)c1ccc(C=C2C(=O)NC(=O)NC2=O)cc1`, the growth inhibition in assay [1] is 37.9%; in assay [2], -16.4%; in assay [3], 19.1%; in assay [4], 14.4%; in assay [5], 14.8%; in assay [6], 9.65%.
With `COc1ccc(CN2CCCN(Cc3ccc(OC)cc3)C2c2ccc(N(CCCl)CCCl)cc2)cc1`, the growth inhibition is 30.3% in assay [1]; 2.4% in assay [2]; 43.8% in assay [3]; 19.8% in assay [4]; -15.3% in assay [5]; 35.8% in assay [6].
Regarding `Nc1cccnc1`, the growth inhibition in assay [1] was -29.1%; in assay [2], -35.5%; in assay [3], 23.8%; in assay [4] it was -1.55%; in assay [5] it was -23.6%; in assay [6], -5.65%.
As for `CCC1CCC2CCCC(C)N12` (centres undefined), the growth inhibition in assay [1] is 9.05%; in assay [2], 4.25%; in assay [3] it was -3.2%; in assay [4], 1.5%; in assay [5], 8.2%; in assay [6], 7.75%.
For the compound `C1CN2CCOC2O1`, the growth inhibition in assay [1] is -12.4%; in assay [2] it was 15.2%; in assay [3], -9.1%; in assay [4] it was 4.65%; in assay [5] it was 7.45%; in assay [6], -7.1%.
As for `OC12CCC[N+]1(Cc1ccccc1)CCC2` (centres undefined), the growth inhibition in assay [1] was 9.25%; in assay [2] it was -9.75%; in assay [3] it was -7.9%; in assay [4], 2.85%; in assay [5], -0.55%; in assay [6], -18.1%.
Regarding `C/C=C/C(C)C1(CCC)C(=O)NC(=O)NC1=O` (centres undefined), the growth inhibition is 0.35% in assay [1]; 2.6% in assay [2]; -3.8% in assay [3]; -37.2% in assay [4]; 8.5% in assay [5]; -3.8% in assay [6].
Regarding `CP1(=O)CC23CCCCC2(C1)O3` (centres undefined), the growth inhibition in assay [1] is 2%; in assay [2] it was -29.9%; in assay [3], -3.3%; in assay [4], -44.2%; in assay [5] it was -15%; in assay [6] it was -7.9%.
Take `C=CCOC(=O)Cc1ccccc1`: the growth inhibition in assay [1] was 20.5%; in assay [2], -5.35%; in assay [3], 4.9%; in assay [4], -31.9%; in assay [5], -39.2%; in assay [6], -3.9%.
With `C1CCN2COCC2C1` (centres undefined), the growth inhibition in assay [1] is -16.2%; in assay [2] it was -16.9%; in assay [3], -38.5%; in assay [4], 0.7%; in assay [5] it was -17.2%; in assay [6] it was 22.4%.
On to `NCCc1c[nH]c2ccccc12`, for which the growth inhibition in assay [1] is 10.8%; in assay [2] it was -3.3%; in assay [3], -15.8%; in assay [4], 9%; in assay [6], -12.8%.
Regarding `CCC(C)OC(=O)Nc1cccc(OC(=O)NC)c1` (centres undefined), the growth inhibition is 4.75% in assay [1]; -22.6% in assay [2]; -2.1% in assay [3]; -2.15% in assay [4]; -0.3% in assay [6].
On to `COc1ccc2c(c1)C1(C=N2)CCN(C(C)=O)CC1`, for which the growth inhibition was 3.25% in assay [1]; -17.1% in assay [2]; -16.4% in assay [3]; 17.1% in assay [4]; -24.8% in assay [6].
For `CC(C)N([PH2+]N(C(C)C)C(C)C)C(C)C.[C-]#[O+].[C-]#[O+].[C-]#[O+].[C-]#[O+].[C-]#[O+].[Mo]`, the growth inhibition was 9.4% in assay [1]; 15.9% in assay [2]; -2.2% in assay [3]; 17.1% in assay [4]; -1.35% in assay [6].
`Nn1cnnc1`: the growth inhibition in assay [1] was -12.9%; in assay [2], -7.95%; in assay [3] it was -9.7%; in assay [4], -9.35%; in assay [6] it was -16.2%.
On the same counts, the results for `Cc1ccccc1/C(=C/c1ccc([N+](=O)[O-])cc1)C(=O)Nc1ccc(S(=O)(=O)F)cc1` are 97.1% (active), 95.5% (active), 96.3% (active), 96.3% (active) and 97.5% (active).
Take `CCOP(=O)(OCC)Oc1ccncc1`: the growth inhibition in assay [1] is -2.8%; in assay [2], -0.3%; in assay [3] it was -7.6%; in assay [4], -4.25%; in assay [6], 4.1%.
The corresponding values for `Cn1nnc(C(N)=O)n1` are -9.65%, -15.2%, -15.8%, -12.8% and -18.8%.
On the same counts, the results for `COc1cc2c(cc1OC)C13CCN4CC5CCOC6CC(=O)N2C1C6C5CC43` (centres undefined) are 8.6%, 6.35%, 21.6%, 10.2% and -72.3%.
Take `CC(C)CNC12CN3CN(CN(C3)C1)C2`: the growth inhibition in assay [1] was -9.25%; in assay [2] it was -11.2%; in assay [3], -6%; in assay [5], -4.85%; in assay [6] it was -23.7%.
Turning to `CC(=O)N(N=O)c1cc(Cl)ccc1Cl`, the growth inhibition is -2.75% in assay [1]; -11.1% in assay [2]; 3.15% in assay [3]; -2.15% in assay [4]; -1.45% in assay [6].
The corresponding values for `CC(=O)CC(C)=O.CC(=O)CC(C)=O.CC(=O)CC(C)=O.CC(=O)CC(C)=O.[Zr]` are 7.2%, 28.6%, 10.4%, 29.6% and 30.1%.
The corresponding values for `CCOP(=O)(O)OCC.[Y]` are 13.6%, 7.3%, 6.5%, -16.8% and 11.2%.
With `O=C(Nc1ccccc1)c1ccc([As](c2ccc(C(=O)Nc3ccccc3)cc2)c2ccc(C(=O)Nc3ccccc3)cc2)cc1`, the growth inhibition in assay [1] was -8.9%; in assay [2], -7%; in assay [3] it was -4.85%; in assay [4], -23.9%; in assay [6], -33.5%.
Consider `O=C([CH-]C(=O)c1ccccc1)c1ccccc1.O=C([CH-]C(=O)c1ccccc1)c1ccccc1.[OH-].[OH-].[Ti+4]`, for which the growth inhibition was 6.25% in assay [1]; -9.65% in assay [2]; -6.85% in assay [3]; 36.9% in assay [5]; 8.7% in assay [6].
Regarding `c1cc2c(cc1[C@@H]1OC[C@@H]3[C@H]1CO[C@H]3c1ccc3c(c1)OCO3)OCO2`, the growth inhibition in assay [1] is 14.1%; in assay [2], 12.8%; in assay [3] it was 47.2%; in assay [4], 12.2%; in assay [6], 6.15%.
As for `O=C(O)C(O)(c1ccccc1)c1ccsc1` (centres undefined), the growth inhibition in assay [1] is 4.45%; in assay [2], 2.15%; in assay [3], -8.6%; in assay [4], -28.9%; in assay [6], 8.8%.
`COc1ccc2c(c1O)C1=CC(=O)CC[C@]13CCN(C)[C@H]3C2`: the growth inhibition is -14.1% in assay [1]; -38.3% in assay [2]; -14.2% in assay [3]; 6.15% in assay [4]; -10.2% in assay [6].
On the same counts, the results for `CC(C)(C)C(=O)CP(=O)(O)O` (tested in a mixture with another compound) are 24.1%, -4.45%, 1.5%, 14.7% and 15.3%.
The corresponding values for `CC1CN=C(NCc2ccccc2)S1` (centres undefined) are -33.2%, 16.6%, -33.5%, 21.9% and -6.6%.
The corresponding values for `Cl.[O-]c1cccc2cccnc12.[O-]c1cccc2cccnc12.[O-]c1cccc2cccnc12.[O-]c1cccc2cccnc12.[Ti+4]` are 89.8% (active), 92.8% (active), 92.8% (active), 91.3% (active) and 84.6% (active).
As for `COc1cc2c(cc1O)CC1c3c(cc(O)c(OC)c3-2)CCN1C` (centres undefined), the growth inhibition is 1.55% in assay [1]; -8.45% in assay [2]; -10.8% in assay [3]; -15.8% in assay [4]; 2.85% in assay [6].
For `CC(Cc1ccc(O)cc1)NCC(O)c1cc(O)cc(O)c1` (centres undefined), the growth inhibition in assay [1] is 9.65%; in assay [2], 13.2%; in assay [3], 6.95%; in assay [4], -8.45%; in assay [6] it was 6.55%.
The corresponding values for `CCN(CC)C(=O)CCNC(C)Cc1c[nH]c2ccccc12` (centres undefined) are -4.1%, -13.7%, 39.9%, 22.1% and -37.5%.
